# B2AR arrestin: agonists driving beta-arrestin recruitment to human beta2-adrenergic receptor; AID 492947; 330,000 tested, 0.02% active; P07550; beta-arrestin recruitment to beta2AR, cell-based reporter; Potency, µM (top dose mostly 46.1 µM), inactives show at the top dose activation, hits mostly activators; active = well fitted activation curve with a large enough effect; inconclusive = small, poorly fitted or top-dose-only effect;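 also: potency is read from the fitted curve at half-maximal effect; 0% = DMSO controls and full agonism = EC100 isoproterenol or metaproterenol; nearly all actives have a fitted effect of over 65% in size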
# Target sequence (P07550 whole entry, looked up): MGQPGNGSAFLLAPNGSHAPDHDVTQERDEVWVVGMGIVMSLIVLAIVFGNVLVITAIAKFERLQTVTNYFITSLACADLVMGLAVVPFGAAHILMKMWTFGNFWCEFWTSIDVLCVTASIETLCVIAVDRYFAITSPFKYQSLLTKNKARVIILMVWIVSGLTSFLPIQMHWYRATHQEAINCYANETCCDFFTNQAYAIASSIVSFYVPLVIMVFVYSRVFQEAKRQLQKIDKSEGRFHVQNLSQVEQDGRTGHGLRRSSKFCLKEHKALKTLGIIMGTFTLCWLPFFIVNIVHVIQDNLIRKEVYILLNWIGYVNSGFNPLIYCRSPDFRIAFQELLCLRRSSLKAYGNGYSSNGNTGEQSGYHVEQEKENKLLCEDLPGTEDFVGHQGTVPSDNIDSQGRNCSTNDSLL
# TSHR antag: human thyrotropin receptor antagonism; TSHR-expressing cells, TSH-stimulated cAMP HTRF, 2 h; hits give low values; activity change, negative = inhibition, % at 11.5 µM; 330,000 tested, 0.2% active; AID 504810;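 active = activity change below a set negative limit, meaning inhibition stronger than a set level, cut at about -70% in these data; inconclusive = activity change between two set negative limits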; also: % is scaled to controls: 0 for no effect and ±100 for the full control effect
#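 Freshly harvested TSHR cells receive pin-tooled compound, then EC80 TSH at 4nM final. After 2 hours at 37 deg C, antibody in lysis buffer and cAMP-d2 are added; 30 minutes at ambient temperature precede the HTRF read.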
# D3 ag: agonists of human D3 dopamine receptor. max activation, %. 410,000 tested, 0.58% active. P35462. AID 652048. D3R DiscoveRx beta-arrestin cells, luminescence, 90 min; in the data active = max activation above about 30%; also: 0% is about no effect
#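 Cells at 1500/well, incubated overnight, then treated with pinned compounds (dopamine as control) for 90 min at 37 degrees C. DiscoveRx reagent added for 30 - 60 minutes at room temperature; luminescence read.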
# DRD3 antagonist: blocks the human D3 dopamine receptor. max response, negative = inhibition, %. P35462. D3R cells, DiscoveRx beta-arrestin luminescence, antagonist mode; hits give low values. AID 652054. 360,000 tested, 2.5% active; in the data active = max response below about -50%; inconclusive = no clear call, values can overlap the other calls; also: % is scaled to controls: 0 for no effect and ±100 for the full control effect
#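 Cells expressing the human receptor were seeded at 1500 cells/well, incubated overnight at 37 degrees C in 5% CO2, then exposed to library compounds with dopamine controls for 90 minutes at 37 degrees C before luminescent detection.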
# * hit, by the source's call; ? = inconclusive; . = not tested or not shown. An excerpt weighted towards active compounds, which were near 2.9% of everything screened.
SMILES,B2AR arrestin,TSHR antag,D3 ag,DRD3 antagonist
COc1ccc(C(CNC(=O)c2oc3ccc(Cl)cc3c2C)N2CCCCC2)cc1 (centres undefined),-0.2%,8.8,-17.9,-103.3*
CCOC(=O)c1ccc(NC(=S)N(CCN2CCCCCC2)Cc2cccs2)cc1,0.3%,-2.2,-15.8,-74.9*
COc1ccc(C(CNC(=O)c2cccc(S(=O)(=O)Nc3ccc(C)cc3)c2)N2CCCCC2)cc1 (centres undefined),0.0%,6.9,-32.7,-63.9*
Cc1ccc2c(=O)c(C(=O)c3cccc(Cl)c3)cn(CC(=O)NCc3ccc(F)cc3)c2n1,.,.,5.2,.
CCC1Nc2ncnc(N3CCCCC3)c2N(Cc2ccc(Br)cc2)C1=O (centres undefined),-0.5%,8.7,-20.9,-53.3*
Cc1ccc(-n2c(C)c3c(C)nnc(C)c3c2C)cc1C,0.0%,-2.3,1.7,-57.9*
COc1ccc(-c2nc(CN3CCC(c4ccccc4)CC3)c(C)o2)cc1OC,0.0%,2.7,-20.3,-0.6
COc1ccc(NC(=O)CCNS(=O)(=O)c2cccc3nsnc23)cc1Cl,.,.,4.9,.
C/C(=N\NC(=S)NCC(C)(C)C)c1cc(F)cc(F)c1O,0.7%,3.1,-13.1,-87.6*
CCCCSc1nc(C)c(C(C)=O)cc1C#N,0.5%,2.8,-5.1,-51.7*
CCN1CCCC1CNc1ccc(S(C)(=O)=O)cc1[N+](=O)[O-] (centres undefined),0.1%,-4.8,-18.2,-54.1*
CCCCc1ccc(S(=O)(=O)NC(=O)C2(C)CCN2C(=O)Cc2ccccc2)cc1 (centres undefined),.,.,3.7,23.1
COc1ccc(OC)c(NC(=O)CN2CCC(C(=O)c3ccc(C)cc3)CC2)c1,-0.8%,6.0,-11.5,?
Cc1[nH]c2ccccc2c1/C=N/Nc1ccc([N+](=O)[O-])cc1,-0.1%,28.2,-16.0,?
CCCCCCCCN1C(=O)[C@H](CC(=O)NCc2ccc(C)o2)C[C@@]2(C(=O)OC)CCCCC=C12,.,.,-4.0,-20.3
Cc1ccccc1Cn1nc(C)c(NC(=O)c2noc3c2CC(C(C)(C)C)CC3)c1C (centres undefined),-1.2%,-6.0,33.7*,3.5
COc1cc(/C=C2\SC(c3ccc(C)cc3)=NC2=O)cc(OC)c1O,-0.9%,-5.2,4.7,-53.5*
CCOC(=O)C(CC)/C(C)=N/NC(=O)c1ccc([N+](=O)[O-])cc1 (centres undefined),0.3%,-8.6,-4.5,-64.5*
CCN(Cc1ccc(NC(C)=O)cc1)CC1CCCN(CCc2cccc(OC)c2)C1 (centres undefined),0.4%,-1.9,-5.4,-51.6*
CCN1C(=O)[C@@H]2[C@@H](c3ccc(-c4ccc(F)cc4)c(OC)c3)N3CCCC[C@@]3(C(=O)OC)[C@@H]2C1=O,-0.1%,-14.2,32.8*,38.0
CN1CCCN(Cc2ccc(Cl)cc2Cl)CC1,-0.1%,19.1,-33.5,-78.0*
CC(=O)NCCNC(=O)C1(C)Cc2c(-c3ccc(C(N)=O)cc3)ccnc2O1 (centres undefined),.,.,4.1,22.2
O=[N+]([O-])c1cc(Br)c(O)c(C=Nc2ccc(N3CCOCC3)cc2)c1,0.0%,-85.7*,-21.4,?
C=CCc1ccccc1OCC(O)CN1CCN(c2ccc(OC)cc2)CC1 (centres undefined),-0.9%,-3.9,-4.2,-82.0*
CC1(C(=O)NCc2cccs2)Cc2c(-c3ccc(C(N)=O)cc3)ccnc2O1 (centres undefined),.,.,-8.4,-71.4*
SMILES,B2AR arrestin,TSHR antag,D3 ag,DRD3 antagonist
O=C1C2C=CC=CC2=NC(=S)N1CCN1CCC(=C(c2ccc(F)cc2)c2ccc(F)cc2)CC1 (centres undefined),.,-22.0,.,.
O=C(CN1C(=O)COc2ccc(S(=O)(=O)N3CCCC3)cc21)N1CCN(c2ccccc2)CC1,.,.,-10.2,.
Cc1cccc(C(=O)N2CCNC(=O)C2CC(=O)Nc2ccc(F)cc2)c1 (centres undefined),.,.,-4.3,.
NC(=O)C1CCN(c2nc(-c3cccc4ccccc34)cs2)CC1,.,3.8,.,.
Cc1ccc(C(=O)CC(=O)c2ccc(C)cc2O)cc1,-0.3%,-2.8,-6.1,-77.4*
Cc1nc2ccccn2c(=O)c1NC(=O)c1ccc(C(F)(F)F)cc1,.,.,-13.4,.
CCN(CC)C(=O)CSc1nsc(SCC(=O)N(CC)CC)c1C#N,-0.2%,-5.9,-3.5,-55.0*
COc1ccc(C(CC(=O)Nc2cc(OC)c(OC)c(OC)c2)N2Cc3ccccc3C2=O)cc1 (centres undefined),.,.,-17.5,.
Cc1ccc(C2=NC(=O)/C(=C/c3cc(O)c(O)c(Br)c3)S2)cc1,-0.5%,-2.8,29.3,9.1
Cc1sc2nc(SCCN(C)C)n(-c3ccccc3)c(=O)c2c1-c1ccc(F)cc1,0.4%,-2.7,-14.7,-69.4*
